The values below come from PubChem BioAssay AID504634 (The Scripps Research Institute Molecular Screening Center, 2011).

Each structure is given as a SMILES string. About 280 (0.082%) of roughly 340,000 compounds were called active. No stated cut-off is given here; in the data, active means inhibition mostly above about 23% (no sharp cut-off); inactive means mostly below about 18%. Many of the other results were omitted from the sample, so actives are more common in it than they were.

Chain of 5-hydroxytryptamine receptor 5A (Homo sapiens) (P47898 whole entry, looked up): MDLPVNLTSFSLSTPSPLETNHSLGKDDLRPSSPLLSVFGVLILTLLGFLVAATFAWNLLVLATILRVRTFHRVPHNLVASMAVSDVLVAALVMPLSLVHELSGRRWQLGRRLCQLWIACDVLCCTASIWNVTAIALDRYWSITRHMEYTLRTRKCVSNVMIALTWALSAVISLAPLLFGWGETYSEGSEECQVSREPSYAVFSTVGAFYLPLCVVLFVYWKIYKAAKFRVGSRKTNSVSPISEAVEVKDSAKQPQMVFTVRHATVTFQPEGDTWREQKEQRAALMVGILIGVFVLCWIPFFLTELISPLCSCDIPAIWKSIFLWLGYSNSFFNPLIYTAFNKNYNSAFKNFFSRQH

The assay concerns the target 5-hydroxytryptamine receptor 5A (Homo sapiens) (UniProt P47898). As to the kind of experiment: inverse agonism at human 5-HT5A receptor – cell-based, luminescence, full-deck HTS, counter-screen for OPRM1-OPRD1 heterodimer inverse agonist project, primary screen (AID 504634).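 Further: 0% = cells with DMSO and 100% = no-cell wells with DMSO.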 To be noted: HTR5A cell line, at 9.3 µM, hits give high values. Background: A counterscreen serves to expose hits that act by an unwanted route or on another target.
Take `COc1ccc(CCNC(=O)COc2cc(C)cc3oc(=O)c(C)c(C)c23)cc1OC`: the inhibition (as a rule, the relative decrease from the control value, in per cent) was -41.4% (inactive).
To `Nc1nonc1-n1nnc(C(=O)N/N=C/c2cc(Br)ccc2O)c1CSC1=NCCS1` belongs -4.39% (inactive); to `CC(=O)CCS(=O)(=O)c1ccc(C)c(C)c1`, 6.1% (inactive); to `O=C(Nc1ccc(Cl)c(Cl)c1)N1CC=C(c2ccccc2)CC1`, 13.3% (inactive).
To `NC(=O)c1cc(S(=O)(=O)NCCCc2ccco2)cs1` belongs 1.79% (inactive); to `CCOC(=O)N1CCC(NC(=O)C(NS(=O)(=O)c2ccc3c(c2)CCN3C(=O)CC)C(C)C)CC1` (stereo not drawn), -32.3% (inactive).
Next, `CCCCNC(=O)C1CCC(=O)N1CCc1ccccc1` (stereo not drawn): 4.38% (inactive); `CCNc1nc(NCC)nc(N(C)n2cnnc2)n1`: 13% (inactive).
Consider `Cc1ccc(S(=O)(=O)NCC(C)NS(C)(=O)=O)cc1` (stereo not drawn), for which the inhibition is -0.41% (inactive).
For `Cc1cc(C)n(-c2ccc3nncn3n2)n1`, the inhibition was 5.02% (inactive).
Next, `COc1ccccc1C1=CC(=O)CCC1`: 2.76% (inactive); `C=CCN1C=C(C(=O)c2ccccc2)C(=O)CC1`: 6.15% (inactive); `COc1ccc(S(=O)(=O)N2CCOC2CNC(=O)C(=O)NCc2ccc(F)cc2)cc1` (stereo not drawn): 7.37% (inactive).
To `COC(=O)c1ccc(Sc2ccc(F)cc2)c(N)c1` belongs -3.93% (inactive).
To `COn1c(=O)c(=O)n(OC)c2ccccc21` belongs 13.4% (inactive); to `Cc1cc(OC(=O)c2ccccc2Cl)ccc1N1C(=O)CCC1=O`, 11.2% (inactive).
Turning to `COc1ccc([C@H]2CC(=O)C=C(c3ccc(CO)cc3)C2)cc1`, the inhibition is 8.13% (inactive).
Next, `Cc1nc(N)c(Br)c(C)c1Br`: -6.08% (inactive); `N#Cc1ccc(C2=CC(=O)C[C@H](c3ccc(Cl)cc3)C2)cc1`: -10.1% (inactive); `CCOC(=O)c1cn(CC)c2cc(F)c(F)cc2c1=O`: -4.15% (inactive).
For `CSCCC(NC(=O)COc1ccccc1)C(=O)OCC(=O)c1cc2ccccc2o1` (stereo not drawn), the inhibition was 33.3% (active).
Next, `Cc1cc(C)nc(SC(C)C(=O)N/N=C/c2cccs2)n1` (stereo not drawn): 9.06% (inactive).
Next, `CCCCCCCC1(C)NC(=O)N(CC(=O)Nc2cc(C)on2)C1=O` (stereo not drawn): -14.9% (inactive).
Next, `CCOC(=O)c1c(C)[nH]c(C)c1S(=O)(=O)NCCCc1ccco1`: 16.2% (inactive); `CCC1CCCCN1CCCNC(=O)c1cc2c(Cl)nc3ccccc3c2s1` (stereo not drawn): 5.42% (inactive); `O=C(CCCOc1ccccc1)NNC(=O)c1ccc(Cl)cc1`: -22.2% (inactive).
Consider `O=C(COc1ccccc1F)NNC(=O)c1ccc(N2CCCCC2)c([N+](=O)[O-])c1`, for which the inhibition is 7.26% (inactive).
To `CCCCn1c(N)c(N2CCOCC2)c(=O)n(CC(=O)NCCc2ccccc2)c1=O` belongs -7.42% (inactive).
In the case of `COc1ccccc1CN(C)C(=O)C1(c2ccc(Cl)cc2)CC1`, the inhibition is 21.3% (inactive).
`CCSc1nc2sc3c(c2c(=O)n1-c1ccc(C)cc1)CCN(C)C3`: the inhibition was -7.48% (inactive).
Next, `CC(=O)c1ccc(Oc2cc(C)nc(-n3nc(C)cc3C)n2)cc1`: 6.21% (inactive).
Next, `COc1ccc(-c2nnc(SC(=O)N3c4ccccc4Sc4ccccc43)o2)cc1`: -1.76% (inactive).
Consider `O=C(Nc1ccc(Br)c2cccnc12)c1ccc(Cn2cc([N+](=O)[O-])cn2)o1`, for which the inhibition is -5.7% (inactive).
To `Cc1cc(C)cc(C(=O)NC(CC(N)=O)c2ccc(N3CCC(N4CCCCC4)CC3)c([N+](=O)[O-])c2)c1` (stereo not drawn) belongs -1.31% (inactive); to `CCNS(=O)(=O)c1ccc(CCC(=O)N2CCN(c3ccc(OC)cc3)CC2)cc1`, 8.47% (inactive); to `CC(C)CCNC(=O)CCNS(=O)(=O)c1ccc(Cl)cc1`, -7.35% (inactive).
Next, `CN(C(=O)COC(=O)CCCc1c[nH]c2ccccc12)c1c(N)n(Cc2ccccc2)c(=O)[nH]c1=O`: 20.6% (inactive); `CCc1nccn1CCC(=O)N1CCCC(N2CCN(c3ccccc3F)CC2)C1` (stereo not drawn): 5.46% (inactive).
Next, `COCCn1c(SCC(=O)Nc2ccc3c(c2)CCC3)nc2ccccc2c1=O`: 4.39% (inactive); `COC(=O)N1CN(C(=O)OC)CN(C(=O)OC)C1`: -11.4% (inactive); `Cc1cc(C)c(S(=O)(=O)N2CCCC2CNC(=O)c2ccc3c(c2)OCO3)c(C)c1` (stereo not drawn): 1.64% (inactive).
Consider `CN(C)CCCNC(=S)N1CCN(c2nc(-c3ccccc3)cs2)CC1`, for which the inhibition is -13.5% (inactive).
Next, `Cc1noc(C)c1COc1ccc(C(=O)NCCOc2ccccc2)cc1`: -0.9% (inactive); `Cc1cccc(NC(=O)N2CCCCCC2)c1C`: -15.6% (inactive).
As for `O=S(=O)(NC1CCCCC1N1CCC(O)CC1)c1ccc(Cl)cc1` (stereo not drawn), the inhibition is -6.29% (inactive).
With `COc1cc(NC(=O)c2ccc(CNc3c(N4CCCC4)c(=O)c3=O)cc2)cc(OC)c1OC`, the inhibition is -11.7% (inactive).
With `CCn1cc(C(=O)NCCCN2CCCCCC2)c(=O)c2cc(S(=O)(=O)N3CCc4ccccc4C3)ccc21`, the inhibition is -11% (inactive).
Next, `Cc1cc(C)cc(NC(=O)CSCc2cnn(-c3ccccc3)c2-n2cccc2)c1`: 3.55% (inactive); `O=C(O)c1ccccc1NC(=S)NC(NC(=O)c1ccccc1[N+](=O)[O-])C(Cl)(Cl)Cl` (stereo not drawn): -0.92% (inactive).
With `COc1ccc(-c2nnc(SC(C)C(=O)NC3CC3)o2)cc1` (stereo not drawn), the inhibition is 24.2% (active).
To `COc1ccc2c(c1)CCC/C2=N\OC(=O)c1ccccc1F` belongs 0.11% (inactive); to `COc1ccc(OCc2nnc3n2N=C(c2ccccc2)C(CC(=O)O)S3)cc1` (stereo not drawn), -14.6% (inactive).
For the molecule `CC(C)COc1ccc(C(=O)NNC(=O)CCC(=O)c2cccs2)cc1`, the inhibition is 8.1% (inactive).
`Cc1cc(-c2nc(C)c(-c3nnc(SCC(=O)Nc4ccccc4)n3C)s2)no1`: the inhibition is 0.1% (inactive).
Next, `O=C(O)c1ccc(NS(=O)(=O)c2cccc3nsnc23)cc1`: -11.7% (inactive); `COc1ccc(NS(=O)(=O)c2cc(NC(=O)c3ccc(S(=O)(=O)N(C)C)cc3)ccc2N2CCOCC2)cc1`: 8.03% (inactive); `Cc1noc(C)c1COc1cccc(C(=O)Nc2cccnc2)c1`: 22.3% (active).
Turning to `O=c1o[nH]c(-c2ccccc2)c1N=Nc1c(F)cccc1Cl`, the inhibition is -12.2% (inactive).
Next, `CCN(c1ccccc1)S(=O)(=O)c1ccc2[nH]c(=O)[nH]c2c1`: 4.19% (inactive).
`CN(CCc1ccccc1)C(=O)c1cccc(NC(=O)Cc2ccc([N+](=O)[O-])cc2)c1`: the inhibition was -40.2% (inactive).
For the molecule `CCCCN1CC(COc2ccccc2)Oc2cccc(F)c2S1(=O)=O` (stereo not drawn), the inhibition is -4.35% (inactive).
Next, `CC(C)(C)n1nnnc1C(c1ccccc1F)N1CCN(C(=O)c2ccco2)CC1` (stereo not drawn): -20.1% (inactive).
In the case of `COCCn1c(SCC(=O)Nc2cc(Cl)ccc2OC)nc2c(c1=O)SC(C)C2` (stereo not drawn), the inhibition was -31.9% (inactive).
